Data from the supplement of paper PMC11732987, “Enantioselective OTUD7B fragment discovery through chemoproteomics screening and high-throughput optimisation” (Communications Chemistry, 2025).

Columns and labels:
Assay in all cases: log2 ratio of Biotin-Ahx-Ub-VS probe labelling (fragment/DMSO); higher = less target engagement (more negative = stronger competition), active = hit call of the paper (q ≤ 0.05, log2 ratio ≤ -1)
Conditions in all cases: compound concentration: 200 uM; treatment time: 3 h
USP42 = biological target: T1, USP42 (UniProt Q9H9J4)
T1 sequence (whole entry): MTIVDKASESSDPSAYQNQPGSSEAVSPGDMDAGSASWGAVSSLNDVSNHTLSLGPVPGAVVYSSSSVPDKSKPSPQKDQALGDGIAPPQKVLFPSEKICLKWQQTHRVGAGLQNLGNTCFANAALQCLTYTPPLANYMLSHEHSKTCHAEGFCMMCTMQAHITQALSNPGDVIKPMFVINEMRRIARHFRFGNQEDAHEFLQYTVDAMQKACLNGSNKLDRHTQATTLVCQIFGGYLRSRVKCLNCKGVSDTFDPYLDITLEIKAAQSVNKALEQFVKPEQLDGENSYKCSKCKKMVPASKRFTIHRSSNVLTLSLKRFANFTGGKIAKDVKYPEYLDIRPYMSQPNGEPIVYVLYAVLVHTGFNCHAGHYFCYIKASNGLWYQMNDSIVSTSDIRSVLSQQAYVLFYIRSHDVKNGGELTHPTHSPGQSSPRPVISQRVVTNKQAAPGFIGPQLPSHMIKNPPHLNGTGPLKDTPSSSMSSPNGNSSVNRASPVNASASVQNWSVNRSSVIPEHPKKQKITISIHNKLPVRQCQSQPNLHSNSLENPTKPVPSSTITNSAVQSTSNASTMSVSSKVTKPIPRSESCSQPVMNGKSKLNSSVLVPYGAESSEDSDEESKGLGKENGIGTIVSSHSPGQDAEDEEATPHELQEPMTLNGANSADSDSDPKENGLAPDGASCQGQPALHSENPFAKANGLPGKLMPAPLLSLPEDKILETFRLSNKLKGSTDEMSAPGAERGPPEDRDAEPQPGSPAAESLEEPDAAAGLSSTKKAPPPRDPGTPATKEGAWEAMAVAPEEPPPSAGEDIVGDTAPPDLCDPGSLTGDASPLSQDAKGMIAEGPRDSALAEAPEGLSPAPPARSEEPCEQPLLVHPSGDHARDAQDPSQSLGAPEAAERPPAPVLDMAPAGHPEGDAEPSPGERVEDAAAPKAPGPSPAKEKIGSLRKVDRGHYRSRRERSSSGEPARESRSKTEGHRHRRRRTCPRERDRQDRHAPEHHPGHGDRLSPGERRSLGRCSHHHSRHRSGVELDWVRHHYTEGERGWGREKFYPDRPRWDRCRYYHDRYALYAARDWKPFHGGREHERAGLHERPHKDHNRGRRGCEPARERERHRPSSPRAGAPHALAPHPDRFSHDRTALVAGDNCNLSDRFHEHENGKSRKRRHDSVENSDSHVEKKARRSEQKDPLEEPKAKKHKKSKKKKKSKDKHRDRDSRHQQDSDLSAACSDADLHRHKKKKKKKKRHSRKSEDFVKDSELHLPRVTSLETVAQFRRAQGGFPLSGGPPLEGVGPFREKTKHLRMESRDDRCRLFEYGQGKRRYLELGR
Summary of the method: (§1)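 HEK293T lysate (495 µg per sample, in Tris/CHAPS/IGEPAL buffer with protease inhibitors) was treated in triplicate with fragment at 200 µM or with DMSO for 3 h. It was then treated with Biotin-Ahx-Ub-VS (0.5 µM final) for 1 h. Labelled DUBs were NeutrAvidin-enriched, digested with LysC and trypsin, and run by diaPASEF LC-MS/MS. Spectronaut label-free quantities were global-median-normalised. Values are average log2 ratios fragment/DMSO by unpaired t-test, using proteins with ≥2 unique peptides.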

USP46 = USP46 (UniProt P62068)
Summary of the method: as §1

USP47 = biological target: T2, USP47 (UniProt Q96K76)
T2 sequence (whole entry): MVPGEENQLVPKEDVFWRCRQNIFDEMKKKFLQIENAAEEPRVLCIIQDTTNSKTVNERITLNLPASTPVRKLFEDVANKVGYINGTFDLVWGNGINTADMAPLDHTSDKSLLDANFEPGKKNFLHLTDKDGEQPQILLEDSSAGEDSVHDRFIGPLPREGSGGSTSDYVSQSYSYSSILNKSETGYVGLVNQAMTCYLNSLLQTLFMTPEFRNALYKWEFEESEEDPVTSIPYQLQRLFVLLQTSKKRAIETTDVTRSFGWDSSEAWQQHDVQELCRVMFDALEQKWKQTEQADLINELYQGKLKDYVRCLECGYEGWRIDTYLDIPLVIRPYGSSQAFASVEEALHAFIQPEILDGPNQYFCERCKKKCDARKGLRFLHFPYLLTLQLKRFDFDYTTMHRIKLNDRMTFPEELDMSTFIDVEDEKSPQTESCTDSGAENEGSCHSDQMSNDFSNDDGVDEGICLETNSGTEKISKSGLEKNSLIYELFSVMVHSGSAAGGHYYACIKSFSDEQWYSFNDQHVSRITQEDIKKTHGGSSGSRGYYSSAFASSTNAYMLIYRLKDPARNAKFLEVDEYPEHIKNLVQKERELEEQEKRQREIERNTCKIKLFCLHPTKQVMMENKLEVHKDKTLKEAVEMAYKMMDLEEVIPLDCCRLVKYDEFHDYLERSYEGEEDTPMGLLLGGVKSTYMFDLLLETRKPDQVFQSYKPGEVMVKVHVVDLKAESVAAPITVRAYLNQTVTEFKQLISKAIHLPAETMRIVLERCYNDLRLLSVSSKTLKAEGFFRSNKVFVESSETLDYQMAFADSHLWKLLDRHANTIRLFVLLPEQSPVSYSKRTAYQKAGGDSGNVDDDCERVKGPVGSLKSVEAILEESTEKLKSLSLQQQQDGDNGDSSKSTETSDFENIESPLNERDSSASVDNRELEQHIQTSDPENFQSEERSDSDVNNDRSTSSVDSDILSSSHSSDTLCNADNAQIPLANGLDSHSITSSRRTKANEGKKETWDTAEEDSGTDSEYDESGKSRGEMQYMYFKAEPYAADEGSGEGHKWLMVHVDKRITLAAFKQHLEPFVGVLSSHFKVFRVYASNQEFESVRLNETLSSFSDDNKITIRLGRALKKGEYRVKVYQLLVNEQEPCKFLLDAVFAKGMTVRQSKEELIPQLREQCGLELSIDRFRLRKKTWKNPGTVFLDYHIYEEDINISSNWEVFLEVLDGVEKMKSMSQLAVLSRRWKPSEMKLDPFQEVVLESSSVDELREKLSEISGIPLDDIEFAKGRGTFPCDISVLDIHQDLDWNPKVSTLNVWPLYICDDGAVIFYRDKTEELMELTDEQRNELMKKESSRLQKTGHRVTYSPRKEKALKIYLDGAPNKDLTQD
Summary of the method: as §1

USP48 = biological target: T3, USP48 (UniProt Q86UV5)
T3 sequence (whole entry): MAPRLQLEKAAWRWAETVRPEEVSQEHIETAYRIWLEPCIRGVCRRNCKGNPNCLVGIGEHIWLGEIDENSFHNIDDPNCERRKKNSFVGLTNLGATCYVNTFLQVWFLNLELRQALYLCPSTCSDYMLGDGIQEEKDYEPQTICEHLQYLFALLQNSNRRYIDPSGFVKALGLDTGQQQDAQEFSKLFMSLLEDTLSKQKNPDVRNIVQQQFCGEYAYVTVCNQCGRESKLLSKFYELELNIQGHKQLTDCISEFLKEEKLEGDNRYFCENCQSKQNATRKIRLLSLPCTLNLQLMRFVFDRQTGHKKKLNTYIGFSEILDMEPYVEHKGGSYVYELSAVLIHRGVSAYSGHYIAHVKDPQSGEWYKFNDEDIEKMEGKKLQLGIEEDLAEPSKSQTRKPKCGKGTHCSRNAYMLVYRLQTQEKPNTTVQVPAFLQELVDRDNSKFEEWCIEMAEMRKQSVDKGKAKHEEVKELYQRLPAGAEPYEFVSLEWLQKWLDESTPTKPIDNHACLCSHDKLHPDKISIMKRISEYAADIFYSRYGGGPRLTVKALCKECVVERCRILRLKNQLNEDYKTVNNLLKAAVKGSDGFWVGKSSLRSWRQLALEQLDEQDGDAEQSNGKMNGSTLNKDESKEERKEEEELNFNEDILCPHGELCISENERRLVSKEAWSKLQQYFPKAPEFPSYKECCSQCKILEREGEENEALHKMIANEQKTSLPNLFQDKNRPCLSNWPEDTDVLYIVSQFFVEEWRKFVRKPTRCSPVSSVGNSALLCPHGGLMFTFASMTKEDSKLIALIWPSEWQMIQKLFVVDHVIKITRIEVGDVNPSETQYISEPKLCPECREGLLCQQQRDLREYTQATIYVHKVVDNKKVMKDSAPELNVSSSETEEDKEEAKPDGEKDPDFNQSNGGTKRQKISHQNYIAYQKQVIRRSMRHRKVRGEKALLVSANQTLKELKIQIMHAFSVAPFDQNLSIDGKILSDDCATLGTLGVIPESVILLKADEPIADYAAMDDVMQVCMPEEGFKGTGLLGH
Summary of the method: as §1

USP5 = biological target: T4, USP5 (UniProt P45974)
T4 sequence (whole entry): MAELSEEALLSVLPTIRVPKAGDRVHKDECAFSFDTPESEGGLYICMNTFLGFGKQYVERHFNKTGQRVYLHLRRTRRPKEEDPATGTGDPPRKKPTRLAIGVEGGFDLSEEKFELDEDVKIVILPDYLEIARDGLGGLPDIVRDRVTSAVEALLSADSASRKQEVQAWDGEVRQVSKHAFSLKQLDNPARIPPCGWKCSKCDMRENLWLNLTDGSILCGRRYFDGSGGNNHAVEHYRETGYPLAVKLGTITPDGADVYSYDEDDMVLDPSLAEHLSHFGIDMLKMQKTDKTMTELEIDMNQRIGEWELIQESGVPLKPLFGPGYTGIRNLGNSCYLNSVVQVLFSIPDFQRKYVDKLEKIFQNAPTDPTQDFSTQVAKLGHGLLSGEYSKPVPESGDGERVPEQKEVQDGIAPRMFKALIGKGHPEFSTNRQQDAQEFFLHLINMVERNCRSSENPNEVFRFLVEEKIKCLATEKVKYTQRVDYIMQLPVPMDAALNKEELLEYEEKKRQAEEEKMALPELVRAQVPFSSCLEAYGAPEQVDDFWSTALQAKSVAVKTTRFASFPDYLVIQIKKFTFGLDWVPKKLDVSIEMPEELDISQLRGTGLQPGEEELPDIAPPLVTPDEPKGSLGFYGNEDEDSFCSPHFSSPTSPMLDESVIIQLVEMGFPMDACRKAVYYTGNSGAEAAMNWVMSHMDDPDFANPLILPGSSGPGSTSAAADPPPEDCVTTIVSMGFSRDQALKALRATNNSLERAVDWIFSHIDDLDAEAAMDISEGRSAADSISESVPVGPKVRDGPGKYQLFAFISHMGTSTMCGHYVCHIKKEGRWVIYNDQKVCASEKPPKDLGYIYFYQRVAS
Summary of the method: as §1

USP54 = USP54 (UniProt Q70EL1)
Summary of the method: as §1

USP7 = USP7 (UniProt Q93009)
Summary of the method: as §1

USP8 = biological target: T5, USP8 (UniProt P40818)
T5 sequence (whole entry): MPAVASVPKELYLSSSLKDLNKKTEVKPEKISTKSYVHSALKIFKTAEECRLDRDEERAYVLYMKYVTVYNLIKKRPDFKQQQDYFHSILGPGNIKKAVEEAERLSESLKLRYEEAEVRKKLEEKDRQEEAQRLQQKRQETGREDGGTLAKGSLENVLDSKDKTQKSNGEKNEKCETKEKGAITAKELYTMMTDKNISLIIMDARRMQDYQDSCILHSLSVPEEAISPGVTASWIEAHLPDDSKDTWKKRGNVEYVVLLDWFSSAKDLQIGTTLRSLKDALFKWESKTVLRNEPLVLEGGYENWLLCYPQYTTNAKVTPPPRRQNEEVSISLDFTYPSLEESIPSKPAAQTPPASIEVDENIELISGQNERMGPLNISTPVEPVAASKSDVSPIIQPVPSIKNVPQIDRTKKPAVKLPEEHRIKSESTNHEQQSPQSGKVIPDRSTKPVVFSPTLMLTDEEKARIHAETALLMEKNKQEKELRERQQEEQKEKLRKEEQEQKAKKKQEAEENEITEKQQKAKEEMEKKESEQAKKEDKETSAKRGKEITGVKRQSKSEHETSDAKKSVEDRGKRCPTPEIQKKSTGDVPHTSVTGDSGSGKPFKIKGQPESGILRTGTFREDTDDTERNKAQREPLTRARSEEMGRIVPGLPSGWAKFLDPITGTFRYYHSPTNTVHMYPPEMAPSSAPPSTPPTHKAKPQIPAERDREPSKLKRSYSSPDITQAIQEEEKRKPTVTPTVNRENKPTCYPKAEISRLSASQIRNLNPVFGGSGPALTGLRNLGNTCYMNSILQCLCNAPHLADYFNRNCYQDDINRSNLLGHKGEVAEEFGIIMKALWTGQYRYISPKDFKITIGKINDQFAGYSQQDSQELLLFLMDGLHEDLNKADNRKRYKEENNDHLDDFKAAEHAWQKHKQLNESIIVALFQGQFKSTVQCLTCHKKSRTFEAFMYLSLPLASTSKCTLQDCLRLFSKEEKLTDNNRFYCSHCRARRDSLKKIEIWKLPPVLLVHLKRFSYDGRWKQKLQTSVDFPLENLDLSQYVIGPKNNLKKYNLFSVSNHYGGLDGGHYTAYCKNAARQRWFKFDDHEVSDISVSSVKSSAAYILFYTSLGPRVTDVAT
Summary of the method: as §1

Measured: log2 ratio of Biotin-Ahx-Ub-VS probe labelling

Chain of USP7 (Q93009 whole entry, looked up): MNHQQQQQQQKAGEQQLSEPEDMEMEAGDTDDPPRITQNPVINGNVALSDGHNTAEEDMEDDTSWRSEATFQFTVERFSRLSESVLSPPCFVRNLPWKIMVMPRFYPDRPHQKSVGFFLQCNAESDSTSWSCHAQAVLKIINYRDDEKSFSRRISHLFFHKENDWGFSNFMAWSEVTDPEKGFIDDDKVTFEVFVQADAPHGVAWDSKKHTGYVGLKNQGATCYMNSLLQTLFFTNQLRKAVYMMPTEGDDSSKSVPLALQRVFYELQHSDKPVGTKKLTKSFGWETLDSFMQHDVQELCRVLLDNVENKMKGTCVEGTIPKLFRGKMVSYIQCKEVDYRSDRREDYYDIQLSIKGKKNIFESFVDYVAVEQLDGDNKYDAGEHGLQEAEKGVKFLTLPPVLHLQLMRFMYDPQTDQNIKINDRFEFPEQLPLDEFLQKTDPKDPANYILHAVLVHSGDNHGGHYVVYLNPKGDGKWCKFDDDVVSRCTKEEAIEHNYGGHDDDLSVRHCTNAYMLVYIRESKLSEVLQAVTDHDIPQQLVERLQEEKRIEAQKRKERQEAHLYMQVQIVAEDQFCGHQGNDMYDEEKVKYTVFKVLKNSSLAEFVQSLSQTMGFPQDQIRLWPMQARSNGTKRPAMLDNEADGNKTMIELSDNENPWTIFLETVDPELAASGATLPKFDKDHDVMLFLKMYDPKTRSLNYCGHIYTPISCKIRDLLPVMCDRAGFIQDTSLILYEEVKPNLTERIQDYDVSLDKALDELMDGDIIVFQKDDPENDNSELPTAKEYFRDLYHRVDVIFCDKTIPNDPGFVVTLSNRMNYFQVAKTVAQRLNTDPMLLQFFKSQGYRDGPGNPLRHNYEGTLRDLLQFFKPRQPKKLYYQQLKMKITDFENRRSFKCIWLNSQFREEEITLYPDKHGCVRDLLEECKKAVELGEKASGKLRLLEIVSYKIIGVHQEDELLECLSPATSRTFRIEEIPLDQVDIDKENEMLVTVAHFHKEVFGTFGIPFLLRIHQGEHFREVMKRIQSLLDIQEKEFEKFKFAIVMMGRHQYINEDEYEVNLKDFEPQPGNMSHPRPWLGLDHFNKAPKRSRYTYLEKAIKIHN
Chain of USP54 (Q70EL1 whole entry): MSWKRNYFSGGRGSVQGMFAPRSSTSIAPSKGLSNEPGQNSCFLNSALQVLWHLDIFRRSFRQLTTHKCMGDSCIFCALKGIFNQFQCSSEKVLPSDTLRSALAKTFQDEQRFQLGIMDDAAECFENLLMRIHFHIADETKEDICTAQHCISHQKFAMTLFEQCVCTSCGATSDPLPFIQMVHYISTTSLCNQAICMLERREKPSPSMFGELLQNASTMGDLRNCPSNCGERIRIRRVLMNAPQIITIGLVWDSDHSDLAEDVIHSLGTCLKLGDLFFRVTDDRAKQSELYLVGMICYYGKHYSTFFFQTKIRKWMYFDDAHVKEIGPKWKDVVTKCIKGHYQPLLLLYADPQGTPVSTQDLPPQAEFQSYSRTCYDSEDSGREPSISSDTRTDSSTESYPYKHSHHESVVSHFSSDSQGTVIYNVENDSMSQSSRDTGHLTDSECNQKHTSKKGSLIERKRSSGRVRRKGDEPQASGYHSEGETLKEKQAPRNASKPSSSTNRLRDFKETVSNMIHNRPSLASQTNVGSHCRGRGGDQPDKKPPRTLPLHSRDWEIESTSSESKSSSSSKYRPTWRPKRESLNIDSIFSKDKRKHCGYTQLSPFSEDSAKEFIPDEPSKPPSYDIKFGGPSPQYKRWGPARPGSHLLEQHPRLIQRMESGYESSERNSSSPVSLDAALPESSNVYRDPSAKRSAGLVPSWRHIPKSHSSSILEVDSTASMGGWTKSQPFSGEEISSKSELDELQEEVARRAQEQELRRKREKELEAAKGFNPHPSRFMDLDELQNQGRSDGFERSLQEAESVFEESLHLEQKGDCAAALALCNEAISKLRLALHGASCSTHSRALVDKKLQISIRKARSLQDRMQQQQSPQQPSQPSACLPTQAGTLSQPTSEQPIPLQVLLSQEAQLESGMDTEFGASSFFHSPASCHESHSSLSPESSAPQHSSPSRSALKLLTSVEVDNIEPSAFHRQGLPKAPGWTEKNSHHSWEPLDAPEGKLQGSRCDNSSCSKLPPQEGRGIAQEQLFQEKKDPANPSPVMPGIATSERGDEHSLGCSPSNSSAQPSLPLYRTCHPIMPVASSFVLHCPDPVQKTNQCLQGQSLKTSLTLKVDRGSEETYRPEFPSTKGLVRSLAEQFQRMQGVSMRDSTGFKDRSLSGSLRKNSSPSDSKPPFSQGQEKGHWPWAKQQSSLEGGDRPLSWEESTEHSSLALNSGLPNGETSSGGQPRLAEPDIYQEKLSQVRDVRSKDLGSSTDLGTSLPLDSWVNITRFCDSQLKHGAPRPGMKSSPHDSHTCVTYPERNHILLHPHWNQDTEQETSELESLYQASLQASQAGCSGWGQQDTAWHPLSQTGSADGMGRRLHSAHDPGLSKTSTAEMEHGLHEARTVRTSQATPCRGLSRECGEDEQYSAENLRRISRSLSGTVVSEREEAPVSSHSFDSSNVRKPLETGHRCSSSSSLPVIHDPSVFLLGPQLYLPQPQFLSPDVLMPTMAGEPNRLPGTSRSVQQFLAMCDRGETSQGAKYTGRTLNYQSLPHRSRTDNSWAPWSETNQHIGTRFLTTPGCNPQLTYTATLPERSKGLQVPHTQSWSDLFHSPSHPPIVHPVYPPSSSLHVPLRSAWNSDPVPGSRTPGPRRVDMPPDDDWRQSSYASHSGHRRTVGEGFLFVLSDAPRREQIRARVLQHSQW
Chain of USP46 (P62068 whole entry): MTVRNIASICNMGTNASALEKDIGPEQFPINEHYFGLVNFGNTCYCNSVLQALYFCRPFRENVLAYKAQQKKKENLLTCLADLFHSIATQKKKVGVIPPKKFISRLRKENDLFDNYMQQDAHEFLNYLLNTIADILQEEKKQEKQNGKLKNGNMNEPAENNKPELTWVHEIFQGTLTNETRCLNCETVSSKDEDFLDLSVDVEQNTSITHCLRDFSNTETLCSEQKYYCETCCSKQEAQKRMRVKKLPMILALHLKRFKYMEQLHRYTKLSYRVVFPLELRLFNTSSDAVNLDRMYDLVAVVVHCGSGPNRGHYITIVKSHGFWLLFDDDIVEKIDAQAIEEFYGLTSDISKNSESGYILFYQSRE

Cl.Cn1nc2c(c1CNC(=O)CCl)CCCC2
inactive: USP42 -0.241 | USP46 0.117 | USP47 0.0138 | USP48 -0.0889 | USP5 0.0696 | USP54 0.268 | USP7 -0.055 | USP8 -0.598
